Results on two sequences are retold here after article PMC7862700, “An all-to-all approach to the identification of sequence-specific readers for epigenetic DNA modifications on cytosine”.

What all share (assay): DAPPL (digital affinity profiling via proximity ligation, sequencing); 10 mM Tris-HCl pH 7.5, 50 mM NaCl, 1 mM DTT, 4% glycerol, room temperature, 30 min; GST-TFs on glutathione beads, 16-mer random dsDNA library, 0.1% formaldehyde crosslink after washing; high values mean tight binding
Common to all, as to settings: protein: recombinant; tags: N-terminal GST; dsDNA, one strand shown

Assay [1] deals with T1, FLI1 (Homo sapiens, UniProt Q01543 1-452).
T1 sequence: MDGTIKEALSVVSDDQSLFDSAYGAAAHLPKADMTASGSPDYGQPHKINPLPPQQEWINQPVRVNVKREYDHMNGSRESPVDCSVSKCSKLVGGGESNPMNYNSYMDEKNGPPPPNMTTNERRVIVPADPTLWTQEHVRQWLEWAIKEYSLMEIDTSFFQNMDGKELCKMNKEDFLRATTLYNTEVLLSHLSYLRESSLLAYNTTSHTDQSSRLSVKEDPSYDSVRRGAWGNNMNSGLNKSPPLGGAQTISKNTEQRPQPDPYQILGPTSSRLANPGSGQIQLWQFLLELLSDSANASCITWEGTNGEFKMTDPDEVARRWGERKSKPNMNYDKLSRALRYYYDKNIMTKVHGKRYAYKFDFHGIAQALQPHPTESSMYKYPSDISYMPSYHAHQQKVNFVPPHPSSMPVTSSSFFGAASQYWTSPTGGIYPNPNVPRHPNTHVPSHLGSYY
The method in brief:
(§1)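 Binding signal is each hexamer's read frequency for a factor divided by its frequency in the tag-only sample. The factors were GST-fused human transcription factors from yeast, captured on glutathione beads, DNA-barcoded and pooled with that sample. Pools were incubated with 200 nmole of a random double-stranded 16-mer DNA library in Tris/NaCl/DTT/glycerol buffer at room temperature for 30 min, then washed, crosslinked with 0.1% formaldehyde, proximity-ligated with BsaI/T4 ligase (1 h, 37 °C), PCR-amplified and sequenced on an Illumina NextSeq500.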

Assay [2] concerns the target T2, ELK1 (Homo sapiens, UniProt P19419 1-428).
T2 sequence: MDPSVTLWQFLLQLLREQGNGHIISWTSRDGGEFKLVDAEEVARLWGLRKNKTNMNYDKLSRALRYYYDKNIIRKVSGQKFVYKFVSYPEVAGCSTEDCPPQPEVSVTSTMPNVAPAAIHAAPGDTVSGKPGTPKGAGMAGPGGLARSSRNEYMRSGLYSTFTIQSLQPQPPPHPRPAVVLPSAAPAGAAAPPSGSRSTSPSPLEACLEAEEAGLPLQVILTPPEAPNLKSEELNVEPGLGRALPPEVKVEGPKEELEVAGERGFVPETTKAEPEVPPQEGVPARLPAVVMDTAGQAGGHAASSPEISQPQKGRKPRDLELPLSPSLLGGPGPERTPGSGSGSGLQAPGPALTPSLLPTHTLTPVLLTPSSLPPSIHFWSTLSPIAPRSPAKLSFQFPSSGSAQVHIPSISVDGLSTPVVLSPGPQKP
In short, it runs like this: as §1

For assay [3], the target named is T3, GABPA (Homo sapiens, UniProt Q06546 1-454).
T3 sequence: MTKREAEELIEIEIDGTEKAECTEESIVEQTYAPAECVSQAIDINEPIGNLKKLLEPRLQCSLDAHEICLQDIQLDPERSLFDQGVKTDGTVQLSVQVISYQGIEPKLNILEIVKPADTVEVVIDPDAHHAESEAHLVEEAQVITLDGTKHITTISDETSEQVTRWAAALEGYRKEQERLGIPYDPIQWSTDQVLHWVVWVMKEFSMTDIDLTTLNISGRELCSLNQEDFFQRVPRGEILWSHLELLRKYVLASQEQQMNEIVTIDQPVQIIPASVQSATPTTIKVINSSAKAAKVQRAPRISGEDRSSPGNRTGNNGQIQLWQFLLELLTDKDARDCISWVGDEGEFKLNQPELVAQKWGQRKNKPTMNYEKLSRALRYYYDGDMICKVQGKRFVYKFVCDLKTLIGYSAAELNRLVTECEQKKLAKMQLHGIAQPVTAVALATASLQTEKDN
The method in brief:
as §1

Assay [4] has as its target T4, ERG (Homo sapiens, UniProt P11308 1-479).
T4 sequence: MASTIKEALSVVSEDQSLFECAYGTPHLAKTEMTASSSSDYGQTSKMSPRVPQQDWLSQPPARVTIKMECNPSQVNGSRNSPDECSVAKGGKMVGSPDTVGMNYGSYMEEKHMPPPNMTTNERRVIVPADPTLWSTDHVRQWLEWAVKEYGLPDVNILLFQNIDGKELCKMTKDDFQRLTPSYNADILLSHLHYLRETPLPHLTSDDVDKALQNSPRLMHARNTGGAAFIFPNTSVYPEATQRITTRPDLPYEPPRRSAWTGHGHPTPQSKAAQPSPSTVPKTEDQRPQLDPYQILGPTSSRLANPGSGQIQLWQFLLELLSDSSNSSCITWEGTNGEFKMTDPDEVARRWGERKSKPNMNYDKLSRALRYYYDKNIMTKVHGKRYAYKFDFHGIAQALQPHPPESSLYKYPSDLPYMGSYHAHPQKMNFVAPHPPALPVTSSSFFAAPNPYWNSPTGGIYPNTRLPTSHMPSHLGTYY
The method in brief: as §1

Assay [5] addresses ELF1 (Homo sapiens, UniProt P32519 1-619). The method in brief:
as §1

In assay [6] the target is T5, EHF (Homo sapiens, UniProt Q9NZC4 1-300).
T5 sequence: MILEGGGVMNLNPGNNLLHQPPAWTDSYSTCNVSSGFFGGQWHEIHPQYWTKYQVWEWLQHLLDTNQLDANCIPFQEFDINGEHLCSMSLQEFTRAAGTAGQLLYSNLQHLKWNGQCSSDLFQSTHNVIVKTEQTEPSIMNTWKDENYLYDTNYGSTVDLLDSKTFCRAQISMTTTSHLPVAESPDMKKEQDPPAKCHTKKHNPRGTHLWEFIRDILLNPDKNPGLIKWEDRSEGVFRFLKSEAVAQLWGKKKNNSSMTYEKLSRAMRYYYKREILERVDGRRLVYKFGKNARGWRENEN
In short, it runs like this: as §1

Assay [7] addresses SPI1 (Homo sapiens, UniProt P17947 1-270). In short, it runs like this:
as §1

The target of assay [8] is SPIB (Homo sapiens, UniProt Q01892 1-262). The method in brief:
as §1

For assay [9], the target named is T6, ELK3 (Homo sapiens, UniProt P41970 1-407).
T6 sequence: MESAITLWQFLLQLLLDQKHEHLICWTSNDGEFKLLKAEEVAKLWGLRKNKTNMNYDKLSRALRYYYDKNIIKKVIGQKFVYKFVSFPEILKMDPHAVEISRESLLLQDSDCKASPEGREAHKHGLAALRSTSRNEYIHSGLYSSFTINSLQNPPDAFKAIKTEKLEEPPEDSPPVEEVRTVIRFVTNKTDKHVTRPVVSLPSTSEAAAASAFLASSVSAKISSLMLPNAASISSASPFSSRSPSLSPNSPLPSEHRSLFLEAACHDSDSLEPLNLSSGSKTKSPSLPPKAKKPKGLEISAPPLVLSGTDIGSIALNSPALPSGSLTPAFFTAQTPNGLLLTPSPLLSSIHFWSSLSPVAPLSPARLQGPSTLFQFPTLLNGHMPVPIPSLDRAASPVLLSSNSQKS
In short, it runs like this: as §1

For assay [10], the target named is T7, FEV (Homo sapiens, UniProt Q99581 1-238).
T7 sequence: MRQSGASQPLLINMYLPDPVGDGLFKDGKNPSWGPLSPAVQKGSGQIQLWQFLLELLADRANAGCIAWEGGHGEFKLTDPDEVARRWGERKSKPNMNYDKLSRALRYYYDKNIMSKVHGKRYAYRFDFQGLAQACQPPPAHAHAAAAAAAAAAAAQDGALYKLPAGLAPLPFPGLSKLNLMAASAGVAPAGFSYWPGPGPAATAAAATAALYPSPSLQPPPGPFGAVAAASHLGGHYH
The method in brief: as §1

The target in assay [11] is ETV5 (Homo sapiens, UniProt P41161 1-510). In short, it runs like this:
as §1

Assay [12] addresses T8, SPIC (Homo sapiens, UniProt Q8N5J4 1-248).
T8 sequence: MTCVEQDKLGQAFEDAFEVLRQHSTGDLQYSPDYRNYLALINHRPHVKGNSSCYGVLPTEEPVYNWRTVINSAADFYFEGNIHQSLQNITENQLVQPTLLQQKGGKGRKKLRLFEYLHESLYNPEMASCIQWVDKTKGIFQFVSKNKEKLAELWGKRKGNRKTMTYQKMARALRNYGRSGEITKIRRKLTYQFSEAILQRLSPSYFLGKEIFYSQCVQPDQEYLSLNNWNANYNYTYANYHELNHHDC
The method in brief:
as §1

Assay [13] concerns the target ELF4 (Homo sapiens, UniProt Q99607 1-663). In short, it runs like this:
as §1

Assay [14] has as its target T9, ELK4 (Homo sapiens, UniProt P28324-2 1-405).
T9 sequence: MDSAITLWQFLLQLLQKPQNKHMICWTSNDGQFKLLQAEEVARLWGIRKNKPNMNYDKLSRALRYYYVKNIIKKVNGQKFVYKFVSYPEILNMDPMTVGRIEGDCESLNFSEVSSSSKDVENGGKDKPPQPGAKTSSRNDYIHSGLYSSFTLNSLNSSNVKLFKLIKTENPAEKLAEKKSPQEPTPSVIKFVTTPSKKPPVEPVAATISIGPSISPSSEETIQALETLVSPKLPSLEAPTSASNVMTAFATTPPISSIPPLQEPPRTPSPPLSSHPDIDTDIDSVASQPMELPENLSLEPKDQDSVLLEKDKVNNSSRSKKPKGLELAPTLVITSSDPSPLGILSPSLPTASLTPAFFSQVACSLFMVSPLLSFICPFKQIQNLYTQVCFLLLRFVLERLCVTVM
In short, it runs like this: as §1

For assay [15], the target named is T10, ETV2 (Homo sapiens, UniProt O00321 1-342).
T10 sequence: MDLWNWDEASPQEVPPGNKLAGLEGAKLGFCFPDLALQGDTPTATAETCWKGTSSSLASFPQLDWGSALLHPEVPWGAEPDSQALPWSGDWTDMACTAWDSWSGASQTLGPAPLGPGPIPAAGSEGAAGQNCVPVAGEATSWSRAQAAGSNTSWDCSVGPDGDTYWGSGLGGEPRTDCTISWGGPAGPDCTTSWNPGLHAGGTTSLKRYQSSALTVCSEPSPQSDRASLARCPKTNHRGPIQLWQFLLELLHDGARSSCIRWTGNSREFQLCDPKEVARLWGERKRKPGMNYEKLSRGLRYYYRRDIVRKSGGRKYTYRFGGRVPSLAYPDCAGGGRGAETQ
The method in brief: as §1

Assay [16] addresses T11, ELF3 (Homo sapiens, UniProt P78545 1-371).
T11 sequence: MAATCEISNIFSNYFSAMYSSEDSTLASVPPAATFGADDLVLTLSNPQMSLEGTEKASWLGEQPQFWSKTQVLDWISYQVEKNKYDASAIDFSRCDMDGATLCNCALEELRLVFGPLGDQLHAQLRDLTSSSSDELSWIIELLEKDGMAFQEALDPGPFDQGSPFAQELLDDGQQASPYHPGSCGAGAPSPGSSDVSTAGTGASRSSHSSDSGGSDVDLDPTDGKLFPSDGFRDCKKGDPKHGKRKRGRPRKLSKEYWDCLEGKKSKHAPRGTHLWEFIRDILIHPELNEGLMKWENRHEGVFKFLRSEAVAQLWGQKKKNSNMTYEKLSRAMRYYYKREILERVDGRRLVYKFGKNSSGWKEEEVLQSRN
In short, it runs like this:
as §1

In assay [17] the target is CRX (Homo sapiens, UniProt O43186 1-299). The method in brief:
as §1

The target of assay [18] is ETV1 (Homo sapiens, UniProt P50549 1-477). In short, it runs like this: as §1
Chain of ETV1 (P50549 whole entry): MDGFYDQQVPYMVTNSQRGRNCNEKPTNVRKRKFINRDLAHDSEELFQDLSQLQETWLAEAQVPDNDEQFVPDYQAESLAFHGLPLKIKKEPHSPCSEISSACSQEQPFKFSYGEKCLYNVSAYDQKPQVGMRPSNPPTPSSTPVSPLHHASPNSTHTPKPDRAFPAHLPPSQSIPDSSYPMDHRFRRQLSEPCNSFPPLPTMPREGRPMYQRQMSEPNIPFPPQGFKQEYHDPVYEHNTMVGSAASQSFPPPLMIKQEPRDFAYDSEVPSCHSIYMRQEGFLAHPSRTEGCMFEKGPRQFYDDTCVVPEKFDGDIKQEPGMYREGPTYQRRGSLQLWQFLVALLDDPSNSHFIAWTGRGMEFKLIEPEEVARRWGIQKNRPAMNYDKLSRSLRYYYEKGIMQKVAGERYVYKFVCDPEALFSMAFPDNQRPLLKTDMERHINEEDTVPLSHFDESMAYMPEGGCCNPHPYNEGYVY

Chain of CRX (O43186 whole entry): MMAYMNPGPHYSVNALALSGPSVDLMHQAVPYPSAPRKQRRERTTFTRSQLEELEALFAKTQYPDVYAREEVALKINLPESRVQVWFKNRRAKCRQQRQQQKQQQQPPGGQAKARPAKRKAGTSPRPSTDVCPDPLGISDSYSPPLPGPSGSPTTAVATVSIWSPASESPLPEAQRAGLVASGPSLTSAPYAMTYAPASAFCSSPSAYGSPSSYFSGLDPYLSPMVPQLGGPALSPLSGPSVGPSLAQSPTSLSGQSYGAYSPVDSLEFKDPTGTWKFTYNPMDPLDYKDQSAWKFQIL
Chain of ELF1 (P32519 whole entry): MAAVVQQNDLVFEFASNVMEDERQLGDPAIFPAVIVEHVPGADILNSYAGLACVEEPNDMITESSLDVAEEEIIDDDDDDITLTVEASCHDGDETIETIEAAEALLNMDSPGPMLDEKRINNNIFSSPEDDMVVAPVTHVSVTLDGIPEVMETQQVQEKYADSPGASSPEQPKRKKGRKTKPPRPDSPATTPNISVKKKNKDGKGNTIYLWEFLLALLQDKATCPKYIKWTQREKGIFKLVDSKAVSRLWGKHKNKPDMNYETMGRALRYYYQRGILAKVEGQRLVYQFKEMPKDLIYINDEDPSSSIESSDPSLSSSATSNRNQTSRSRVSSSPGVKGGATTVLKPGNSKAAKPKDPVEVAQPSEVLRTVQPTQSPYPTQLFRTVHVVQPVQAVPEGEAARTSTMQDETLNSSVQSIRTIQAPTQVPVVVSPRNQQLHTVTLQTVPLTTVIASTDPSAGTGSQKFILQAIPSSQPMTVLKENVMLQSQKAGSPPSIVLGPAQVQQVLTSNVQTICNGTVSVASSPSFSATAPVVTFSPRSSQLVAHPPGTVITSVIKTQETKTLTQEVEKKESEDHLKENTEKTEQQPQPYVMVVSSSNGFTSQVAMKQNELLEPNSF
Chain of ELF4 (Q99607 whole entry): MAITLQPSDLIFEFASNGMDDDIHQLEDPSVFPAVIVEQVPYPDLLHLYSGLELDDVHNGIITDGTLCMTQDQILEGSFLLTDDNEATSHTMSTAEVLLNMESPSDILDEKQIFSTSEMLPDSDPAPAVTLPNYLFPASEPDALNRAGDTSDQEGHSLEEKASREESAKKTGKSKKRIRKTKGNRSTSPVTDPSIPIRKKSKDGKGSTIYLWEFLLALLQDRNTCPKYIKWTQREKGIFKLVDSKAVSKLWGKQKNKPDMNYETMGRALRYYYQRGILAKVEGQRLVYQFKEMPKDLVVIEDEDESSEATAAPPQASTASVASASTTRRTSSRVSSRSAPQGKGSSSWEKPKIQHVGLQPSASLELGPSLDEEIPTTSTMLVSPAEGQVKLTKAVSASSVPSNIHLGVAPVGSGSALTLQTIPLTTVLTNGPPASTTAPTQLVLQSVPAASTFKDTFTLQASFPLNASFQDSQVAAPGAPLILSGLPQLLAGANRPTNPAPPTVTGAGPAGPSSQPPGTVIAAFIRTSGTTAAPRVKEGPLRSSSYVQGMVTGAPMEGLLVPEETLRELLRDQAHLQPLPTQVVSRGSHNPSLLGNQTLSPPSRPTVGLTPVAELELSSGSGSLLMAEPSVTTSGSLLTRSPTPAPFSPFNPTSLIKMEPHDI
Chain of ETV5 (P41161 whole entry): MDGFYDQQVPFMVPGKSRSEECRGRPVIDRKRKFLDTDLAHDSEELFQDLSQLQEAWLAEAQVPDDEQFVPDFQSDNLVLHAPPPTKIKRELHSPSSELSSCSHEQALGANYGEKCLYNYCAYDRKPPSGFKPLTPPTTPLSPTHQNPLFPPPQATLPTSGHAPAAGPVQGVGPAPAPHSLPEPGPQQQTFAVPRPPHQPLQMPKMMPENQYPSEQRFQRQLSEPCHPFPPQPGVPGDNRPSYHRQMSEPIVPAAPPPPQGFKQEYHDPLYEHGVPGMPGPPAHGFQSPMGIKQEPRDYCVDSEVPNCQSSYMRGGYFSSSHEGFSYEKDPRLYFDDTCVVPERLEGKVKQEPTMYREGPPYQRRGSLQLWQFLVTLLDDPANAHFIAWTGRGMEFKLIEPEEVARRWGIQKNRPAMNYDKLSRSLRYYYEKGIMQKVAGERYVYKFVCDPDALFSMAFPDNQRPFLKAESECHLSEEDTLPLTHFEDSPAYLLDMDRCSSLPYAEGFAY
Chain of SPIB (Q01892 whole entry): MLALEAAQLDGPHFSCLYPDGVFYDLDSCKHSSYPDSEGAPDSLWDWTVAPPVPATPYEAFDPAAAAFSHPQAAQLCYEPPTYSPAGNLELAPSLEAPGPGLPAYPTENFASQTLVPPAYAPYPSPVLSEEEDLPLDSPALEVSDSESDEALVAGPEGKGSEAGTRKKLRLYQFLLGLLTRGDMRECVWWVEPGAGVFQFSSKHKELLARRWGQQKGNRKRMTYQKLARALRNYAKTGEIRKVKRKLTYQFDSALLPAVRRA

In the case of CCTGTA, the binding signal is 1.31 fold enrichment (6-mer frequency, TF over GST control) in [1]; 1.16 fold enrichment (6-mer frequency, TF over GST control) in assay [2]; 1.12 fold enrichment (6-mer frequency, TF over GST control) in assay [3]; 1.28 fold enrichment (6-mer frequency, TF over GST control) in assay [4]; 1.14 fold enrichment (6-mer frequency, TF over GST control) in [5]; 1.14 fold enrichment (6-mer frequency, TF over GST control) in [6]. Besides, the binding signal in assay [7] is 1.28 fold enrichment (6-mer frequency, TF over GST control); in assay [8] it was 1.19 fold enrichment (6-mer frequency, TF over GST control); in [9] it was 1.28 fold enrichment (6-mer frequency, TF over GST control); in assay [10], 1.2 fold enrichment (6-mer frequency, TF over GST control); in assay [11], 1.26 fold enrichment (6-mer frequency, TF over GST control); in assay [12] it was 1.23 fold enrichment (6-mer frequency, TF over GST control). In addition, the binding signal in assay [13] is 1.25 fold enrichment (6-mer frequency, TF over GST control); in assay [14], 1.16 fold enrichment (6-mer frequency, TF over GST control); in assay [15], 1.21 fold enrichment (6-mer frequency, TF over GST control); in assay [16], 1.09 fold enrichment (6-mer frequency, TF over GST control); in [17] it was 1.04 fold enrichment (6-mer frequency, TF over GST control); in assay [18], 1.3 fold enrichment (6-mer frequency, TF over GST control).

As to ACCCCG, the binding signal in assay [1] is 1.24 fold enrichment (6-mer frequency, TF over GST control); in [2], 1.3 fold enrichment (6-mer frequency, TF over GST control); in assay [3], 1.29 fold enrichment (6-mer frequency, TF over GST control); in assay [4], 1.24 fold enrichment (6-mer frequency, TF over GST control); in assay [5] it was 1.31 fold enrichment (6-mer frequency, TF over GST control); in assay [6] it was 1.27 fold enrichment (6-mer frequency, TF over GST control). Further, the binding signal is 1.14 fold enrichment (6-mer frequency, TF over GST control) in assay [7]; 1.3 fold enrichment (6-mer frequency, TF over GST control) in assay [8]; 1.21 fold enrichment (6-mer frequency, TF over GST control) in assay [9]; 1.25 fold enrichment (6-mer frequency, TF over GST control) in assay [10]; 1.27 fold enrichment (6-mer frequency, TF over GST control) in [11]; 1.38 fold enrichment (6-mer frequency, TF over GST control) in [12]. In addition, the binding signal in assay [13] was 1.33 fold enrichment (6-mer frequency, TF over GST control); in assay [14] it was 1.29 fold enrichment (6-mer frequency, TF over GST control); in [15] it was 1.21 fold enrichment (6-mer frequency, TF over GST control); in [16], 1.22 fold enrichment (6-mer frequency, TF over GST control); in assay [17] it was 1.02 fold enrichment (6-mer frequency, TF over GST control); in [18] it was 1.22 fold enrichment (6-mer frequency, TF over GST control).
